{"source": "PubChem BioAssay AID652061", "about": "(Broad Institute, 2013)", "test": "start codon recognition fidelity modulators – S. cerevisiae, UUG firefly luciferase, cherry-pick, set 2, dose response (AID 652061);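 further: 0% = median DMSO signal and 100% = twice the DMSO signal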", "conditions": "max activity: measured here: max activity, test 2, at 38 µM, test 2, stronger effect = higher value unless noted", "note": "Some of the results follow. Calls of active or inactive are those of the source.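 How the source made its calls: active means signal increase whose fitted curve reaches an absolute level of 40 at a concentration under 10 µM; inactive means activity opposite to the expected increase, or the rest.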"}
{"smiles": "Cc1onc(-c2ccc(Cl)cc2)c1-c1ccnn1S(=O)(=O)c1ccc(Cl)cc1", "values": [{"measurement": "max activity", "value": 13.9, "unit": "%"}, {"measurement": "outcome", "value": "inactive"}]}
{"smiles": "CCc1cccc(C)c1N(C(=O)Cn1c(CO)nc2ccccc21)C(C)COC", "note": "(configuration not stated)", "values": [{"measurement": "max activity", "value": "6.66% [measured here: max activity, test 2, at 12 µM, test 2, stronger effect = higher value]"}, {"measurement": "outcome", "value": "inactive"}]}
{"smiles": "CC(C)C#Cc1ccc2c(c1)O[C@@H](CN(C)C(=O)CN(C)C)[C@@H](C)CN([C@H](C)CO)S2(=O)=O", "values": [{"measurement": "max activity", "value": "-9.02% [at 0.3 µM, test 1, stronger effect = higher value] (inactive)"}]}
{"smiles": "O=C(c1cccnc1)N1C[C@H]2[C@@H](c3ccccc31)[C@H](CO)N2C(=O)C1CC1", "values": [{"measurement": "max activity", "value": "24.4% [at 0.035 µM, test 1, stronger effect = higher value] (inactive)"}]}
{"smiles": "CC1CCC(NC(=O)C2c3ccccc3C(=O)N2Cc2ccc3c(c2)OCO3)CC1", "note": "(configuration not stated)", "values": [{"measurement": "max activity", "value": -4.01, "unit": "%"}, {"measurement": "outcome", "value": "inactive"}]}
{"smiles": "C#CCSc1nnc(-c2sc3ccccc3c2Cl)o1", "values": [{"measurement": "max activity", "value": "6.33% [measured here: max activity, test 2, at 0.46 µM, test 2, stronger effect = higher value]"}, {"measurement": "outcome", "value": "inactive"}]}
{"smiles": "COc1ccc(CCN2C(=O)[C@@]3(Cc4ccccc42)c2ccccc2C(=O)N(Cc2ccccc2C(F)(F)F)[C@H]3c2ccc(CO)cc2)cc1", "values": [{"measurement": "max activity", "value": "5.62% [at 26 µM, test 1, stronger effect = higher value] (inactive)"}]}
{"smiles": "COc1ccc(NC(=O)N(C)C[C@H]2OCCCC[C@@H](C)Oc3ccc(NC(=O)NC4CCCCC4)cc3C(=O)N([C@@H](C)CO)C[C@H]2C)cc1", "values": [{"measurement": "max activity", "value": "8.38% [at 26 µM, test 1, stronger effect = higher value] (inactive)"}]}
{"smiles": "C[C@@H]1CN([C@@H](C)CO)S(=O)(=O)c2ccc(C#Cc3ccc(F)cc3)cc2O[C@H]1CN(C)C(=O)NC1CCCC1", "values": [{"measurement": "max activity", "value": "10% [at 2.85 µM, test 1, stronger effect = higher value] (inactive)"}]}
{"smiles": "CC(=O)Nc1ccccc1-c1cn(CC(=O)N2CCOCC2)nn1", "values": [{"measurement": "max activity", "value": "8.61% [at 75 µM, test 1, stronger effect = higher value] (inactive)"}]}
{"smiles": "COCCCNC(=O)Cn1cc(C(=O)C2CC2)c2ccccc21", "values": [{"measurement": "max activity", "value": "-7.83% [measured here: max activity, test 2, at 1.35 µM, test 2, stronger effect = higher value]"}, {"measurement": "outcome", "value": "inactive"}]}
{"smiles": "c1ccc(-n2cccc2)c(N2CCCCC2)c1", "values": [{"measurement": "max activity", "value": "8.5% [measured here: max activity, test 2, at 0.05 µM, test 2, stronger effect = higher value]"}, {"measurement": "outcome", "value": "inactive"}]}
{"smiles": "Cc1ccc(F)cc1NC(=O)Cc1nn(C)c(=O)c2ccccc12", "values": [{"measurement": "max activity", "value": "-14.8% [measured here: max activity, test 2, at 12 µM, test 2, stronger effect = higher value]"}, {"measurement": "outcome", "value": "inactive"}]}
{"smiles": "Cc1c(Nc2cc(N3CCCC(C)C3)c3nonc3c2[N+](=O)[O-])c(=O)n(-c2ccccc2)n1C", "note": "(configuration not stated)", "values": [{"measurement": "max activity", "value": 9.02, "unit": "%"}, {"measurement": "outcome", "value": "inactive"}]}
{"smiles": "O=C(N[C@H]1CC[C@@H](CCNS(=O)(=O)Cc2ccccc2)O[C@H]1CO)c1ccccc1F", "values": [{"measurement": "max activity", "value": "8.33% [at 0.035 µM, test 1, stronger effect = higher value] (inactive)"}]}
{"smiles": "O=C(COc1ccc(Cl)cc1)NCc1nnc(SCC(=O)NCC2CCCO2)o1", "note": "(configuration not stated)", "values": [{"measurement": "max activity", "value": "-8.21% [measured here: max activity, test 2, at 0.15 µM, test 2, stronger effect = higher value]"}, {"measurement": "outcome", "value": "inactive"}]}
{"smiles": "CCOC(=O)C(=Cc1ccccc1OC)C(=O)OCC", "values": [{"measurement": "max activity", "value": "9.08% [measured here: max activity, test 2, at 0.15 µM, test 2, stronger effect = higher value]"}, {"measurement": "outcome", "value": "inactive"}]}
{"smiles": "O=C(C1CCC1)N1C[C@H]2[C@@H](c3ccccc31)[C@@H](CO)N2C(=O)c1ccccc1F", "values": [{"measurement": "max activity", "value": "6.68% [at 0.035 µM, test 1, stronger effect = higher value] (inactive)"}]}
{"smiles": "O=C1N=C(N2CCc3ccccc3C2)S/C1=C\\c1ccc(O)cc1", "values": [{"measurement": "max activity", "value": "7.99% [measured here: max activity, test 2, at 12 µM, test 2, stronger effect = higher value]"}, {"measurement": "outcome", "value": "inactive"}]}
{"smiles": "C[C@@H]1CN([C@@H](C)CO)C(=O)c2cc(Br)cnc2O[C@@H]1CN(C)C(=O)C1CCCCC1", "values": [{"measurement": "max activity", "value": "-6.87% [at 0.9 µM, test 1, stronger effect = higher value] (inactive)"}]}
{"smiles": "CC1CCCN(S(=O)(=O)c2ccc(N(C(=O)c3cnccn3)C(C(=O)NC3CCCCC3)c3cccs3)cc2)C1", "note": "(configuration not stated)", "values": [{"measurement": "max activity", "value": "-8.84% [measured here: max activity, test 2, at 0.05 µM, test 2, stronger effect = higher value]"}, {"measurement": "outcome", "value": "inactive"}]}
{"smiles": "CC(=O)N1CC(=O)N(CC(=O)Nc2ccc(Br)cc2)C1=S", "values": [{"measurement": "max activity", "value": "9.59% [measured here: max activity, test 2, at 1.35 µM, test 2, stronger effect = higher value]"}, {"measurement": "outcome", "value": "inactive"}]}
{"smiles": "CN1CCN(C(=O)/C(=C\\c2cccs2)NC(=O)c2cccs2)CC1", "values": [{"measurement": "max activity", "value": 13.1, "unit": "%"}, {"measurement": "outcome", "value": "inactive"}]}
